# Screening data deposited in PubChem BioAssay by National Center for Advancing Translational Sciences (NCATS).
# This is one part of a sample in which hits are shown more often than they occur.
# Shiga inhibitor = inhibitors of Shiga toxin in Vero cells. Vero cells, Shiga toxin protein synthesis inhibition reporter. inhibition, % at 38.7 µM. actives 9.2% (n = 290,000); in the data active means inhibition mostly above about 28%, no sharp cut-off; inactive means mostly below about 43%
# CHX counter = counter-screen for Shiga toxin inhibitors: cycloheximide protein synthesis inhibition. cell reporter, cycloheximide protein synthesis inhibition counterscreen. max response, %. actives 12% (n = 300,000); in the data active means max response mostly above about 13%, no sharp cut-off; inactive means mostly below about 14%; further: read at 38.3 µM for the half of the compounds with a filed dose
# AmpC detergent = blocks E. coli AmpC beta-lactamase in detergent assay. AmpC hydrolysis of nitrocefin, absorbance 480 nm, 0.01% Triton. AID 485294. Potency, µM (titrated, usually from 114 µM), most hits filed as inhibitors. P00811. actives 0.041% (n = 370,000); further: nearly all actives have a fitted effect of over 25% in size
# Target sequence (P00811 whole entry, looked up): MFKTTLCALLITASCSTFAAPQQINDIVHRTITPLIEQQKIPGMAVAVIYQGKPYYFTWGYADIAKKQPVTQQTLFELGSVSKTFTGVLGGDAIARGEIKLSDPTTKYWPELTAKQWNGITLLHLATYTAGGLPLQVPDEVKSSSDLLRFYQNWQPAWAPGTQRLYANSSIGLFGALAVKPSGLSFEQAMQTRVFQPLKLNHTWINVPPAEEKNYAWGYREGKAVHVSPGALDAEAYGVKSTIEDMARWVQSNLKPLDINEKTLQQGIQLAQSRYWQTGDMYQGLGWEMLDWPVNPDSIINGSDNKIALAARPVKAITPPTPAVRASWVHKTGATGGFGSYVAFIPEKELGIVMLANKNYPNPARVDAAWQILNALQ
#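 20 mM phosphate pH 7.0 + 0.01% (detergent screen) or 0.0001% Triton X-100; 5.3 nM AmpC reagent; cpd preinc 15 min RT; nitrocefin (800 uM stock) to start; A480 q20 s × 4 min; Activity was normalised to no-enzyme and no-compound control wells.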
# NS1 function inh = influenza NS1 inhibition. AID 2326. Potency, µM (titrated, usually from 46.1 µM). actives 0.4% (n = 270,000); calls by dose curve; further: actives are rising curves; nearly all actives have a fitted effect of over 50% in size
#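 S. cerevisiae expressing influenza A NS1, grown in glucose, washed, then diluted 1:100 into pH 6.0 -URA galactose medium with 23 nl compound. Growth recovery read as OD600; NS1-free strain serves as control.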
# AmpC inh no detg = blocks E. coli AmpC beta-lactamase in detergent-free assay. AmpC nitrocefin hydrolysis, absorbance 480 nm, 0.0001% Triton. Potency, µM (doses to about 57.1 µM), hits mostly inhibitors. actives 0.52% (n = 330,000); further: nearly all actives have a fitted effect of over 20% in size
#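 20 mM phosphate pH 7.0 + 0.01% (detergent screen) or 0.0001% Triton X-100; 5.3 nM AmpC reagent; cpd preinc 15 min RT; nitrocefin (800 uM stock) to start; A480 q20 s × 4 min; Activity was normalised to no-enzyme and no-compound control wells.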
# A number is an active result; – = inactive; ? = inconclusive; · = not tested or not shown; [ ] = remark or other dose. Unless noted, the call rests on the fitted dose curve; in most records, active means well fitted curve in the direction sought with a large enough effect; inconclusive means small, poorly fitted or top-dose-only effect, or another doubt; inactive means no such curve, though single readings can be large; an effect the other way counts as inactive or inconclusive.
SMILES,Shiga inhibitor,CHX counter,AmpC detergent,NS1 function inh,AmpC inh no detg
COc1ccc2oc(=N)c(C(=O)Nc3ccc(Cl)cc3)cc2c1,·,–,?,–,–
COc1ccc(C(=O)CNc2ccccc2C#N)cc1,76,28,–,·,–
CC(=O)c1sc(-c2ccccc2)nc1C,–,35,–,–,–[2.29 µM]
Nc1nc(Sc2c([N+](=O)[O-])cc(C(F)(F)F)cc2[N+](=O)[O-])n[nH]1,48.3,–,–,–,–
C/C(=N\Nc1ccc([N+](=O)[O-])cc1)c1ccc(N2CCOCC2)cc1,–,–,–,–,–
c1ccc(-c2ncc(CN3CCN(c4ccccn4)CC3)[nH]2)cc1,–,–,–,–,–
Cc1ccc(CN2CCN(Cc3cccc4c3OCO4)CC2CCO)cc1 (stereo not drawn),–,–,–,–,–
O=C(c1cc(-c2ccco2)nc2ccccc12)N1CCN(c2ccc(F)cc2)CC1,78,33,–,–,–
Cc1nc2c(ccc3c2ccc2nc(C)sc23)s1,70.7,–,–,–,–
O=C(N/N=C/c1ccccc1O)c1cccc(C(F)(F)F)c1,48,–,–,–,–
Cc1ccc(C)c(OCCn2nnc3ccccc32)c1,34,33,–,–,–
CS(=O)(=O)Nc1ccc(C2=NN(S(C)(=O)=O)C(c3ccc4c(c3)OCO4)C2)cc1 (stereo not drawn),85,30,–,–,–
COc1ccccc1C1=Nn2c(nnc2-c2cccc(OC)c2OC)SC1,–,–,·,·,·
CCCCn1nnc(NC(=O)c2cc3ccccc3o2)n1,42,44,–,–,–
Cc1ccc(C(=O)CC(C(=O)O)c2cn(CCC#N)c3ccccc23)cc1 (stereo not drawn),–,–,?,?,–
COC(=O)c1ccc(C(=O)O)nc1,–,–,–,–,–
CC(=O)Nc1ccc(NC(=O)C(NS(=O)(=O)c2ccc(Br)s2)c2ccccc2)cc1 (stereo not drawn),·,·,–,·,·
CN(CCC#N)S(=O)(=O)c1cc2c3c(c1)CCN3C(=O)CC2,–,–,–,–,–
COc1ccc2c(C(=O)CN3CCSCC3)c[nH]c2c1,40,32,–,–,–
COc1ccc(C2=NN(C(=O)CSc3nc4ncc(Cl)cc4[nH]3)C(c3ccco3)C2)cc1 (stereo not drawn),–,21.4,?,·,–[11.4 µM]
O=C(Nc1ccccc1N1CCOCC1)C1Cc2ccccc2CN1C(=O)c1ccco1 (stereo not drawn),–,–,–,–,–
O=C(Nc1cccc(C(F)(F)F)c1)c1cc2nc(-c3ccccc3)cc(C(F)(F)F)n2n1,·,·,–,·,·
O=C(O)c1cncc(C#CCC2CCCCC2)c1,90,77,–,–,–
CCN(CC)c1ccc2c(Cl)cc(=O)oc2c1,–,–,–,–,–
Clc1cccc(Cl)c1Cn1nnc(N2CCCC2)n1,86,23,–,–,–
SMILES,Shiga inhibitor,CHX counter,AmpC detergent,NS1 function inh,AmpC inh no detg
O=C(NNC(=O)c1cccs1)c1ccc(Br)cc1,–,17.9,–,–,–
COc1ccc(CNc2cc(C)ccn2)cc1,97,37,–,–,–
COc1ccc(Nc2nc3ccccc3c(=O)[nH]2)cc1,–,–,–,–,–
CC(C)N(C(C)C)S(=O)(=O)c1ccc(N2CCc3ccccc3C2)nc1,57.8,31.7,–,–,–
COCCCn1c(-c2ccco2)nc2ccccc2c1=O,–,–,–,–,–
Cc1ccc(Nc2nnc(-c3ccc4c(c3)OCO4)o2)c(C)c1,62,32,–,–,–
CCOc1cc(N2CCOCC2)c(OCC)cc1NC(=O)CN1CCCC1,–,–,–,–,–
Cc1[nH]c2ccccc2c(=O)c1CN(C)Cc1ccccc1,–,26.7,?,–,–
CCOC(=O)Cc1cc(=O)c2cc(C)ccc2[nH]1,–,–,–,–,–
COc1ccc(OC(C)C(=O)Nc2cccc(F)c2)cc1 (stereo not drawn),–,–,–,–,–
COCCNC(=O)Cn1cc(C(=S)N2CCOCC2)c2ccccc21,–,–,–,–,–
CCOc1ccccc1-c1ccc(C(=O)O)o1,–,–,·,·,·
Cc1ccc(S(=O)(=O)ON2C(=O)c3cccc4cccc(c34)C2=O)cc1,–,–,?,–,–
COc1ccc(NC(=O)CN(C)CC(=O)NCC(=O)Nc2ccc(F)cc2)cc1,·,·,?,·,–
CC(C)(C)C(=O)Nc1sc2c(c1C#N)CCCCC2,–,–,–,–,–
O=C(Cn1cc(C(F)(F)F)ccc1=O)Nc1ccccc1,44,12,–,–,–
COc1ccc(NC(=O)CSc2ccc3c(c2)OCCO3)cc1OC,–,–,–,–,–
COc1ccc(C2CC(=O)N(C)c3ccccc3S2)cc1OC (stereo not drawn),149.1,56.7,–,·,–
COc1ccc(NC(=O)CSCc2ccccc2C)cc1,65,54,–,–,–
COc1ccc(-c2noc(CCCc3ccccc3)n2)cc1OC,–,11.7,–,–,–
Cc1ccc(-c2cc(-c3ccccc3)nc(Cl)n2)cc1,127.9,46.2,–,–,–
COc1cc(C(=O)Oc2ccccc2/C=N/NC(=O)c2ccc(Cl)cc2Cl)cc(OC)c1OC,25.7,23.1,–,–,?
CCOc1ccc(NC(=O)NCCN2CCN(c3cc(Cl)ccc3C)CC2)cc1,·,·,–,·,·
C#C[C@]1(O)CC[C@H]2C3CCC4=Cc5oncc5CC4(C)C3CCC21C (stereo partly drawn),·,·,·,–,·
COCCCNc1nc2c(-c3ccc(C)cc3)nnn2c2ccccc12,72,39,–,–,–
SMILES,Shiga inhibitor,CHX counter,AmpC detergent,NS1 function inh,AmpC inh no detg
CCC(C)NC(=O)c1cc2c(=O)n3ccccc3nc2s1 (stereo not drawn),31.8,34.9,–,–,–
CC(C)c1ccc(N2C(=O)CSC23C(=O)N(Cc2ccccc2)c2ccccc23)cc1 (stereo not drawn),·,·,–,·,·
Cc1ccccc1OCc1ccc(C(=O)N2CC(C)OC(C)C2)o1 (stereo not drawn),–,–,–,–,–
COc1ccc(/C=N/Nc2nccnc2Cl)cc1,–,35.7,?,–,–
O=C1c2ccccc2NC(c2cccc(O)c2)N1Cc1ccco1 (stereo not drawn),–,–,–,–,–
CCOc1ccc(-c2nonc2NC(=O)c2oc3cc(C)ccc3c2C)cc1,·,·,–,·,·
COc1cccc(C(=O)Nc2cccnc2)c1,–,48,–,–,–
Cc1cc(C)c(C(=O)CSc2nnc(C)s2)c(C)c1,–,–,–,–,–
COc1ccc(NCc2cc3cc(OC)ccc3[nH]c2=O)cc1,–,–,?,–,–
COc1cc(NC(=O)C2CC(c3c(F)cccc3Cl)=NO2)c(OC)cc1Cl (stereo not drawn),·,–,?,–,–
COCC(=O)Nc1ccc(OC)c(Cl)c1,–,–,–,–,–
O=C(c1ccc2c(c1)N(Cc1ccccc1)C(=O)c1ccccc1S2(=O)=O)N1CCN(c2ccccc2)CC1,·,·,–,·,·
CCCN1C=CC(=C2C(=O)c3ccccc3C2=O)C=C1,–,–,–,–,–
COCCSc1nnc(NC(=O)C2CCCO2)s1 (stereo not drawn),91,24,?,–,–
CCN(CC)S(=O)(=O)c1ccc2c(c1)c(=O)c(C(=O)N1CCN(c3ccc(F)cc3)CC1)cn2C,·,·,–,·,·
COc1ccc(NC(=O)c2ccc(NC(=O)c3ccco3)cc2)c(OC)c1,–,–,–,–,–
Nc1ncnc(Nc2ccccc2Cl)n1,–,17,–,–,–
